These results are taken from PubChem BioAssay (EPA / NIEHS).

The source holds several records for some structures; these can differ, active in one and inactive in another. Activity calls are given as the source filed them. Rule for the calls: active = hit-call score of the fitted dose curve at least 0.9, where 1 is the maximum; inactive = score below 0.9.

The assay can be described thus: CCTE_Shafer_MEA_acute_per_network_burst_spike_number_std: CCTE's Neural Acute Assay for Standard Deviation of Number of Spikes in a Network Burst, Shafer Lab (AID 2284020).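 Note: fitted for decrease in spike-number SD versus DMSO so actives lower it.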 Here is the method: CCTE_Shafer_MEA_acute assay is conducted using Axion Biosystems 48 well microelectrode array (MEA) plates and Maestro recording system. Each well of the MEA plate contains a grid of 16 microelectrodes embedded in the culture surface. Electrically active cells, such as neurons, can be cultured over the electrodes, and electrical activity in these cells can be recorded extracellularly. The spontaneous firing of neurons is captured from each electrode on a microsecond timescale providing both temporally and spatially precise data. […] The CCTE_Shafer_MEA_acute assay uses primary cultures of rat cortical neurons. As these cultures mature over time, neural networks develop functional activity and form cohesive networks in which electrical activity can be highly coordinated. Baseline 40-minute recordings are made on days post-plating 13 or 15, followed by a secondary 40-minute recording after chemical exposure.CCTE_Shafer_MEA_acute_per_network_burst_spike_number_std is a component of the CCTE_Shafer_MEA_acute assay. It measures the standard deviation of the number of spikes (action potential firings) in a network burst (temporally-clustered group of spikes across multiple electrodes) during a recording in a microelectrode array (MEA) using Axion Biosystems Maestro 768 channel amplifier with the AxIS adaptive spike detector. The recordings before and after chemical treatment are used to calculate a percent change in the standard deviation of the number of spikes in network bursts in each well.Data from the assay component CCTE_Shafer_MEA_acute_burst_spike_number_std was analyzed into 1 assay endpoint. This assay endpoint, CCTE_Shafer_MEA_acute_burst_spike_number_std, was analyzed in the negative analysis fitting direction relative to DMSO as the negative control and baseline of activity. Using a type of functional reporter, gain or loss-of-signal activity can be used to understand electrical activity.
Spontaneous activity in the cortical cultures was recorded using an Axion Biosystems Maestro 768 channel amplifier and Axion Integrated Studios (AxIS) v1.8 (or later) software. The amplifier recorded from all channels simultaneously (gain = 1200 x; sampling rate = 12.5 kHz/channel): raw signals were filtered with a Butterworth band-pass filter (300-5000 Hz), which filters out slower local field potentials leaving only fast potentials, i.e., "spikes", arising from extracellular currents associated with action potentials (Pine 2006; Wheeler and Nam 2011). On-line spike detection of filtered signals was conducted with the AxIS adaptive spike detector, using a threshold of 8x the root mean squared (rms) noise on each channel. Any electrodes with rms noise levels greater than 5 uV were grounded (e.g., no data were recorded). Once grounded, an electrode was grounded for the duration of the experiment. All recordings were conducted at 37 C. Wells were deemed usable if on the day of the exposure >/= 10 electrodes were active (defined as >/= 5 spikes/min). On DIV 13 or 15, a minimum of three wells from one cortical culture preparation were treated with each compound (0.03-40 uM). Prior to recording baseline activity, each mwMEA plate was placed in the Maestro at 37 C and allowed to sit for 20 min while firing rates stabilized. Baseline activity (40 min) was recorded before the addition of each compound. An additional 40 min of spontaneous activity was recorded in the presence of each compound. Changes in network parameters relative to baseline were assessed following compound treatment.
On to `O=C(O)c1ccccc1C(c1ccc(O)cc1)c1ccc(O)cc1`, for which the compound was classed as inactive.
Regarding `CC(=O)NC1(c2cccc(F)c2)CCN(CC[C@@]2(c3ccc(Cl)c(Cl)c3)CN(c3ccccc3)C(=O)CO2)CC1`, the call was inactive.
For the compound `CCc1ccc(CCOc2ccc(CC3SC(=O)NC3=O)cc2)nc1` (configuration not stated), the compound was called inactive.
On to `CCCCCCCCCCCCc1ccccc1S(=O)(=O)O`, for which the outcome was inactive.
Consider `CCC(=C(c1ccc(O)cc1)c1ccc(OCCN(C)C)cc1)c1ccccc1`, for which the AC50 was 23.8 µM (active).
Take `CC(C)CCCCCCOC(=O)CCCCC(=O)OCCCCCCC(C)C`: the compound was called inactive.
In the case of `CN1CCC[C@H]1c1cccnc1`, the result was inactive.
For the compound `Oc1cc2ccccc2c2ccccc12`, the outcome was inactive.
Take `CCCOc1sc(C(=O)N2CCC(c3cc(CN)ccc3F)CC2)c(C)c1Br`: the compound was classed as inactive.
For `OCCC(F)(F)C(F)(F)C(F)(F)C(F)(F)C(F)(F)C(F)(F)C(F)(F)C(F)(F)F`, the outcome was inactive.
Still for that read-out and setting: then `CC(C)(C)c1cc(C(C)(C)C)c(O)c(C(C)(C)C)c1`, with “inactive”.
Consider `CCCCCCCCCCCCCCCS(=O)(=O)Oc1ccccc1`, for which the result was inactive.
As to `CC#C[C@]1(O)CC[C@H]2[C@@H]3CCC4=CC(=O)CCC4=C3[C@@H](c3ccc(N(C)C)cc3)C[C@@]21C`, the AC50 was 9.84 µM (active) and the result was inactive.
Consider `CC[C@H](c1ccc(O)cc1)[C@@H](CC)c1ccc(O)cc1`, for which the call was inactive.
As to `CCCCCCCCCCCCN1CCCC1=O`, the result was inactive.
As for `NC(=O)N(O)[C@@H]1C=C[C@H](Oc2cccc(Oc3ccc(F)cc3)c2)C1`, the AC50 is 10 µM (active).
Take `CN1CCN(c2ccccc2/C=C2\SCCN(c3ccc(Cl)c(Cl)c3)C2=O)CC1`: the outcome was inactive.
In the case of `OC1CCC(C2CCCCC2)CC1` (configuration not stated), the compound was called inactive.
Turning to `O=c1c(-c2ccc(O)cc2)coc2cc(O)ccc12`, the compound was called inactive.
Take `Cc1cc(CCN2CCN(c3nsc4ccccc34)CC2)cc2c1NC(=O)CC2(C)C`: the AC50 is 7.3 µM (active).
On to `CN(C)C=O`, for which the compound was classed as inactive.

The AC50 is the midpoint of the concentration-response curve, whichever way the signal moves.
